Cy5 interf NS3h: Cy5 fluorescence interference, HCV helicase counter-screen; actives 6% (n = 16,000); fluorescence interference ratio at 100 µM; Cy5-dT15 DNA with NS3h; actives lie on both sides; signal over control mean, under 1 quenches; AID 720488;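 active means compound fluorescence over control fluorescence at most 0.8, a quencher, or at least a set upper limit, an enhancer; inactive means ratio between 0.8 and the set upper limit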
HCV NS3h FP: hepatitis C NS3 helicase inhibition, primary screen; AID 687043; NS3h Cy5-dT15 DNA binding, fluorescence polarization; actives 1.6% (n = 16,000); inhibition, % at 100 µM;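 active means inhibition above the average over every tested compound plus 3 SD, cut at about 40% in these data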
HCV NS3h conf: hepatitis C NS3 helicase inhibition, confirmation. shares compounds with HCV NS3h FP. NS3h binding to Cy5-dT15 DNA, fluorescence polarization. inhibition, % at 100 µM. actives 20% (n = 240);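 active means percent inhibition of 50% or more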
SSB FP counter: counter-screen for HCV NS3 helicase inhibitors: E. coli SSB binding | shares compounds with HCV NS3h FP | inhibition, % at 100 µM | AID 720486 | E. coli SSB binding Cy5-dT15, fluorescence polarization | actives 40% (n = 240);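 active means inhibition of at least 50%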;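 further: displacers lower Cy5 polarization so higher inhibition means more SSB displaced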
Target sequence (P0AGE0 whole entry, looked up): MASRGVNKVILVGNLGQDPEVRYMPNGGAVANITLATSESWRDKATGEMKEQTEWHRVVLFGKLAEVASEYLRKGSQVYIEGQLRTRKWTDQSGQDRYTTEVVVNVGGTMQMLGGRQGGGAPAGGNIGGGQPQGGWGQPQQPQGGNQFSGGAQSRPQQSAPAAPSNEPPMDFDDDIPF
Cy5 SSB fluor CB: counter-screen for HCV NS3 helicase inhibitors: fluorescence interference. shares compounds with HCV NS3h FP. Cy5-dT15/E. coli SSB fluorescence interference; actives lie on both sides. fluorescence interference ratio at 100 µM. actives 8% (n = 240);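 active means fluorescence interference ratio at or above 1.2, signal boosting, or at or below 0.8, signal quenching; inactive means ratio between 0.8 and 1.2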;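 further: ratio of compound well signal to mean negative control signal so 1 means no effect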
Cy5 interf conf: Cy5 fluorescence interference, confirmation counter-screen. shares compounds with HCV NS3h FP. Cy5-dT15 DNA/NS3h fluorescence interference counterscreen. fluorescence interference ratio at 100 µM, hits read low. actives 44% (n = 240). AID 720489;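 active means fluorescence interference ratio at or below 0.8 quencher or at or above a set limitenhancer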;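 further: ratio of compound fluorescence to mean of negative controls so 1 means no interference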
* hit, by the source's call; · = not tested or not shown. Rows were chosen to be rich in hits. Some 6.8% of all compounds tested hit in one or more screens of this group.

SMILES	Cy5 interf NS3h	HCV NS3h FP	HCV NS3h conf	SSB FP counter	Cy5 SSB fluor CB	Cy5 interf conf
O=C1NC(=O)N(c2cccc(F)c2)C(=O)/C1=C/c1ccc(OCc2cccc(C(=O)O)c2)cc1	1.05	41.2*	12.9	39.3	0.954	0.746*
CC(CNC(=O)c1cccs1)c1ccccc1 (stereo unspecified)	0.995	-1.6	·	·	·	·
CN(C)c1ccc(NC(=O)N2CCOCC2)cc1	2.13*	157.0*	55.2*	81.8*	1.15	0.947
Cc1ccc(C)n1-c1ccc(OCC(=O)O)cc1	1.35*	81.6*	78.5*	95.1*	0.918	0.828
Cc1ccc(C(=O)O)cc1-n1c(C)ccc1C	1.37*	81.6*	89.1*	89.1*	0.995	0.811
COc1ccc(N2C(=O)NC(=O)/C(=C\c3ccc(OC)cc3C)C2=O)cc1	1.02	21.6	·	·	·	·
C=C(C)C(=O)Oc1ccc(N2C(=O)C=CC2=O)cc1	1.04	80.6*	55.2*	4.1	0.934	0.919
Cc1ccc(S(=O)(=O)n2cc(C=C3C(=O)NC(=S)NC3=O)c3ccccc32)cc1	0.815	61.3*	20.3	81.8*	0.859	0.849
NC(=O)c1ccc(NC(=O)c2ccccc2C(=O)O)cc1	1.12	1.7	·	·	·	·
c1ccc(CCNc2ccnc3cc4ccccc4cc23)cc1	0.957	2.2	·	·	·	·
CC(=O)CC(=O)NC(C)c1ccccc1 (stereo unspecified)	0.969	3.2	·	·	·	·
CCN(CC)c1ccc(/C=C(\C#N)C(=O)Nc2ccccc2)c(OC)c1	1.01	22.2	·	·	·	·
CC(=O)Nc1ccc(NS(=O)(=O)c2cc(Cl)ccc2Cl)cc1	0.986	1.3	·	·	·	·
COc1ccc(O)c(-c2cc(-c3ccccc3C)[nH]n2)c1	0.905	25.8	·	·	·	·
COc1cc(/C=C2\C(=O)NC(=O)N(c3cc(C)cc(C)c3)C2=O)cc([N+](=O)[O-])c1O	1.07	60.0*	16.1	51.5*	0.853	0.743*
CS(=O)(=O)N(CC(=O)NCCc1ccccc1)c1ccc(Cl)cc1	1.15	6.4	·	·	·	·
COc1ccc(C2(CNC(=O)C(c3ccccc3)c3ccccc3)CCCC2)cc1OC	1.09	16.6	·	·	·	·
Cc1ccc2oc(-c3ccc(NC(=O)Cc4ccccc4)cc3O)nc2c1	1.04	-17.6	·	·	·	·
O=C1N=c2ccc([N+](=O)[O-])cc2=C1c1sc(NS(=O)(=O)c2ccccc2)nc1O	1	41.1*	15.0	101.2*	0.871	0.747*
CCC(C)c1ccc(NC(=O)c2ccc3c(c2)OCCO3)c(O)c1 (stereo unspecified)	0.96	8.9	·	·	·	·
NC(=O)C1CCN(C(=O)c2cccc(Br)c2)CC1	1.06	4.4	·	·	·	·
Cc1ccc(-n2c(-c3ccccc3F)nc3c(cnn3-c3ccccc3)c2=O)cc1	1.18	41.1*	3.4	6.6	1.07	0.769*
CCOc1cc(/C=C2\C(=O)NC(=O)N(c3cc(C)cc(C)c3)C2=O)ccc1O	0.958	1.3	·	·	·	·
N#CCCN(C1CCCCC1)S(=O)(=O)c1ccc(Cl)cc1	1.07	14.5	·	·	·	·
CCc1ccccc1NC(=O)CN(c1ccccc1OC)S(=O)(=O)c1ccccc1	0.985	20.4	·	·	·	·
SMILES	Cy5 interf NS3h	HCV NS3h FP	HCV NS3h conf	SSB FP counter	Cy5 SSB fluor CB	Cy5 interf conf
CN(C)CCN1C(=O)C(=O)C(=C(O)c2ccccc2)C1c1ccc(Cl)cc1Cl (stereo unspecified)	0.878	4.2	·	·	·	·
O=C(CCN1C(=O)/C(=C/c2ccc(Cl)cc2)SC1=S)Nc1nccs1	1.03	12.9	·	·	·	·
O=C(Cc1ccccc1)Nc1ccc2nn(-c3ccc(F)cc3)nc2c1	1.05	-29.0	·	·	·	·
CC(=O)N(C(C)=O)c1ccc(Sc2ccc(Oc3ccc(Sc4ccc(N(C(C)=O)C(C)=O)cc4)cc3)cc2)cc1	1	7.2	·	·	·	·
O=C(Nc1cccnc1)c1cnn2c1NC(c1cccs1)CC2C(F)(F)F (stereo unspecified)	0.939	6.7	·	·	·	·
O=C(/C=C/c1ccco1)Nc1ccc(O)cc1C(=O)O	1.05	61.1*	39.4	92.7*	0.905	0.996
CC(C)(C)C1(O)CC(c2ccccc2)=NO1 (stereo unspecified)	1.1	-1.0	·	·	·	·
Cc1ccccc1-n1c(O)c(C=C2C=CC=N2)c(=O)[nH]c1=S	0.751*	62.6*	58.4*	140.0*	0.72*	0.738*
COC(=O)c1cc(Br)c(C)c(NC(C)=O)c1[N+](=O)[O-]	1.09	1.9	·	·	·	·
Cc1ccc(C(=O)O/N=C(/N)Cc2ccc(Cl)cc2Cl)cc1[N+](=O)[O-]	0.899	21.7	·	·	·	·
COC(=O)c1cccc(N2C(=O)C=CC2=O)c1	0.949	46.1*	36.2	-1.9	0.975	0.73*
CN(C)/C=C/C=C/C=C1\CCC/C(=C\C=C\N(C)C)C1=O	0.913	55.2*	40.4	109.7*	0.86	0.959
Cc1cc(C)c(/C=N\n2cnnc2)cc1C	0.953	1.2	·	·	·	·
CCCCN(CC)Cc1c(C)[nH]c2ccc(C)cc2c1=O	1	3.1	·	·	·	·
COc1ccc(NC(=O)c2ccc(CN(c3ccccc3)S(C)(=O)=O)cc2)cc1OC	1.02	11.9	·	·	·	·
CCN(CC)CCNC(=O)c1ccc(NC(=S)NC(=O)c2cccnc2)cc1	0.724*	62.8*	41.5	35.7	0.774*	0.811
O=C(Nc1ccc(-c2cnc(-c3ccc(NC(=O)c4ccccc4)cc3)nc2)cc1)c1ccccc1	0.951	3.2	·	·	·	·
CC(=O)Nc1ccc(S(=O)(=O)NC(c2ccccc2)c2ccccc2)cc1	1.12	12.4	·	·	·	·
CCOc1ccc(/C=N/NC(=O)c2cncc(Br)c2)cc1	0.797*	57.5*	2.3	5.3	0.963	0.947
O=C(c1nn2c(c1Cl)NC(c1ccccc1)CC2C(F)(F)F)N1CCN(c2ccc(F)cc2)CC1 (stereo unspecified)	0.99	28.4	·	·	·	·
O=C1C=CC(=O)N1c1ccc(SC(F)F)cc1	0.993	19.9	·	·	·	·
O=C(/C=C/c1ccccc1)C1=C(O)C(=O)N(c2cccc(C(F)(F)F)c2)C1c1ccccc1[N+](=O)[O-] (stereo unspecified)	0.917	0.9	·	·	·	·
Cc1ccc(-n2c(C)cc(/C=C(\C#N)C(=O)Nc3ccccc3)c2C)cc1C	0.982	5.8	·	·	·	·
O=[N+]([O-])c1cccc(S(=O)(=O)Nc2ccc(O)c(Cl)c2)c1	0.831	5.1	·	·	·	·
O=C(c1cc2nc(-c3ccc([N+](=O)[O-])cc3)cc(C(F)(F)F)n2n1)N1CCCc2ccccc21	1.01	3.8	·	·	·	·
Cc1cc(NC(=O)c2ccccc2I)ccc1-c1cc2ccccc2oc1=O	1	13.6	·	·	·	·
Cc1ccc(N2C(=O)C=CC2=O)cc1[N+](=O)[O-]	0.957	75.0*	60.5*	9.0	0.938	0.941
O=C(CCN1C(=O)/C(=C/c2ccc(F)cc2)SC1=S)Nc1ncc(Cc2ccc(Cl)cc2)s1	0.942	45.6*	4.4	10.2	0.96	0.996
COc1ccc2nc(SCC(=O)Nc3ccccc3)[nH]c2c1	0.948	4.0	·	·	·	·
